Data from PubChem BioAssay AID624169 (The Scripps Research Institute Molecular Screening Center, 2012).
Several values for one entry are separate records, joined by “and”; a condition that tells them apart may be missing. Equal entries are not always repeated. Out of some 360,000 compounds screened, about 2,400 (0.67%) were called active. The sample holds actives, similar compounds and a random draw of the others, so the mix is not that of the screen.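 The calls were made as follows: active = activation above a run cutoff, the mean activation of all tested compounds plus 3 SD (cut at about 14% in these data); inactive = the rest.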

molecular target: 5-hydroxytryptamine receptor 2A (Mus musculus) (UniProt P35363); experiment: mouse Htr2a agonists via beta-arrestin recruitment, primary screen, cell-based, luminescence (AID 624169); conditions: CHO-K1 mHTR2A beta-arrestin complementation, at 7.6 µM, hits give high values, percent of 30 µM serotonin response;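 also: 0% = plate median of compound wells and 100% = 30 µM serotonin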
Sequence (P35363 whole entry, looked up): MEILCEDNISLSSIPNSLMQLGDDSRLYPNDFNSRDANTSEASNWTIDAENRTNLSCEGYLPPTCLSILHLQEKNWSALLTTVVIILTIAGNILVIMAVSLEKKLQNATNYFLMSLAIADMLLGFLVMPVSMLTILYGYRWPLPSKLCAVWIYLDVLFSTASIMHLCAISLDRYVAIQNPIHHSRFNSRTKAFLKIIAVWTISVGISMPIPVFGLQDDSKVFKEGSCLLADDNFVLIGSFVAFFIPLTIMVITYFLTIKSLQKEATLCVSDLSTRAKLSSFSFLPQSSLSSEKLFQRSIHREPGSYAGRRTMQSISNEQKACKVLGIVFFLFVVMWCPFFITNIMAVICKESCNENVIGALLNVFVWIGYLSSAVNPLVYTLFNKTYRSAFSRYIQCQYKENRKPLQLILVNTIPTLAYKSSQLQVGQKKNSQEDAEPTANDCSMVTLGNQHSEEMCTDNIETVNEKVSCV

activation, active:
Cc1ccc(C(=O)N/C(=C/c2cccs2)C(=O)N2CCCCC2)cc1 19.9%, O=C(c1ccco1)N1CCN(CCOc2ccccc2)CC1 16.4%, CC(C)(C)C(=O)OCc1nc(-c2ccc(O)c(O)c2)cs1 14.9%, COc1ccccc1CN1CCN(Cc2cc(OC)c(OC)cc2OC)CC1 25.8%, COCCN(Cc1cc2cc3c(cc2nc1Cl)OCO3)C(=O)c1cccc(C)c1 16.6%, Cc1c(C(=O)NCC2CC2)sc(=O)n1Cc1cccc(F)c1 15%, CSc1ncnc2c1ncn2CCCNCc1cccs1 19.2%, CCOCCCNC(=O)Cc1cc(=O)[nH]c(=O)[nH]1 20.9%, Cc1cc([N+](=O)[O-])ccc1NC1CCCC1 15.6%, CC(C)Oc1ccccc1C(=O)NC(CO)C(=O)O (centres undefined) 21.6%, COC(=O)c1cc(N2CCNCC2)nc2ccccc12 54.9%, CCOc1ccc(/C(O)=C2\C(=O)C(=O)N(c3ccc(OC)cc3)C2c2ccccc2[N+](=O)[O-])cc1 (centres undefined) 23.9%, COc1ccc(N2CC(C(=O)NCCN3C(=O)S/C(=C\c4cccnc4)C3=O)CC2=O)c(OC)c1 (centres undefined) 18.4%, N/C(=N\S(=O)(=O)c1cc(C(F)(F)F)cc(C(F)(F)F)c1)c1cccs1 31.8%, CCn1cc(C(=O)OCC(=O)Nc2cccc(C)c2)c(=O)c2ccc(C)nc21 20.9%, CC(C)c1cc(C(=O)O)on1 16.1%, COc1ccc2[nH]cc(CCN3C(=O)c4ccc(C(=O)O)cc4C3=O)c2c1 19.3%, CCOC(=O)[C@]12CCCC=C1N(Cc1ccc3c(c1)OCO3)C(=O)[C@H](CC(=O)NCc1cccs1)C2 23.4%, C[C@@H]1ON(C)[C@H]2C[C@H]3c4cc(N5CCN(C)CC5)ccc4CCN3C(=O)[C@@H]12 29.5%, CCOC(=O)c1ccc(NC(=O)Cn2cnc3cc(C)c(C)cc32)cc1 17.4%

activation, inactive:
Nc1c(N(CCO)C(=O)C2CCCCC2)c(=O)[nH]c(=O)n1Cc1ccccc1 -0.82%, COc1ccccc1C(=O)NC(CCSC)C(=O)N1CCN(C(C)=O)CC1 (centres undefined) -3.47%, COc1ccccc1C(c1nnnn1CC1CCCO1)N1CCN(c2ccccc2)CC1 (centres undefined) -1.76%, O=C(CN(Cc1ccc(Br)cc1)S(=O)(=O)c1ccccc1)NCc1ccncc1 -1.63%, O=C(OCC(=O)N1CCOCC1)c1ccc(N2CCOCC2)c([N+](=O)[O-])c1 -5.4%, CCCNC(=O)CCn1nc(-c2ccccc2)c2ccccc2c1=O 5.25%, Cn1nnnc1-c1cc(Cl)cc(Cl)c1 2.61%, COc1ccc(C)cc1NC(=O)CSc1nc(SC)ns1 -0.61%, C=CCn1c(=NC(=O)c2ccc(S(=O)(=O)N3CCCC3)cc2)sc2cc(NC(C)=O)ccc21 1.21%, O=C(O)Cc1csc(-c2cccc(Oc3ccccc3)c2)n1 5.47% and 2.04%, COc1ccc(C(=O)COC(=O)c2ccc3ccccc3n2)cc1 -0.68%, O=C(c1ccco1)N1CCN(Cc2cccc(C(F)(F)F)c2)CC1 11.3%, COCCCN(C(=O)CSCc1ccc(C)cc1)c1c(N)n(Cc2ccccc2)c(=O)[nH]c1=O 7.86%, O=C1CCCc2c1[nH]c1ccc(Br)cc21 1.31%, COc1ccc(/C=N/NC(=O)C(C)N(c2ccc(OC)cc2)S(C)(=O)=O)cc1 (centres undefined) -1.2%, COc1ccc(C(=O)Nc2c(N)nc(SCC(=O)N3CCC(C)CC3)[nH]c2=O)cc1OC 3.82%, COc1ccccc1CNC(=O)[C@@H]1CCCN1C(=O)[C@@H]1Cc2ccccc2CN1C(=O)OC(C)(C)C -8.22%, COc1ccc(-c2ccc(CN3C(C(C)C)C(=O)N(Cc4cn(CC5CCCCC5)nn4)CCS3(=O)=O)cc2)cn1 (centres undefined) -1.52%, C[C@H](O)[C@@H]1C(=O)N2CCc3ccc(N4CCOCC4)cc3[C@@H]2C[C@@H]1N(C)C(=O)C(C)(C)C 9.06%, COCCCN1C(=O)c2ccc(C(=O)OCC(=O)NCc3ccccc3OC)cc2C1=O -1.38%, COc1ccc(N(C(=O)CNC(=O)c2ccco2)C(C(=O)NCC2CCCO2)c2ccccc2)cc1Cl (centres undefined) -3.88%, CC(=O)NCC(=O)N(C)C(C(=O)Nc1ccc2c(c1)OCCO2)c1ccccc1 (centres undefined) 1.2%, CC(C)c1csc(CN2CCC(CO)(Cc3ccccc3)CC2)n1 -5.03%, Cc1ccc(OC(=O)c2ccccc2C(=O)OCC(F)(F)C(F)F)cc1 -7.85%, O=C(NCCCN1CCCCCC1)C1CC(=O)N(C2CCCC2)C1 (centres undefined) 2.65%, O=Cc1cn(CCOc2ccc(F)cc2)c2ccccc12 -3.3%, CC(C)Cc1oc(C(=O)O)cc1CN -1.78%, Cc1ccc(/C=C/C(=O)OCC(=O)NCc2ccc(Cl)cc2)o1 -2.51%, O=C(CSc1nncs1)NC1CCCc2ccccc21 (centres undefined) -0.06%, Cc1ccc(C(=O)N/C(=C/c2cccs2)C(=O)NCC2CCCO2)cc1 (centres undefined) 6.31%, COc1cccc(OC)c1C(=O)N1CCN(Cc2ccccc2F)CC1 2%, CSc1ncnc2c1ncn2CCCNCC(C)c1ccccc1 (centres undefined) -3.42%, CCCCn1c(N)c(N(CC(C)C)C(=O)CN(C)S(=O)(=O)c2ccc(F)cc2)c(=O)[nH]c1=O 2.45%, COc1cccc(C(=O)n2ccc(-c3cccs3)n2)c1 2.87%, O=C1Cc2cc(S(=O)(=O)Nc3cccc(F)c3)ccc2N1 -4.43%, Cc1ccc(CCNC(=O)CN2C(=O)CSc3ccc(S(=O)(=O)N4CCOCC4)cc32)cc1 -3.24%, CC[C@@H](C)[C@H](NC(=O)CCc1c(C)c2cc3c4c(oc3c(C)c2oc1=O)CCCC4)C(=O)O 6.8%, CCSCc1nc(N)nc(NCCc2ccccc2)n1 -1.03%, Cc1ccc(Cn2cc(CN3CC(N4CCN(C)CC4)CS3(=O)=O)nn2)cc1 (centres undefined) -3.17%, CC(=O)c1ccc(NC(=O)C(C)OC(=O)c2ccc(NS(=O)(=O)c3ccc4[nH]c(=O)[nH]c4c3)cc2)cc1 (centres undefined) -1.56%, CCOC(=O)c1cccc(NC(=O)CN(c2ccc(C)cc2)S(=O)(=O)c2c(C)noc2C)c1 4.56%, CCOC(=O)c1ccc(NC(=O)CS(=O)(=O)c2cn(CC)c3ccccc23)cc1 -0.07%, CC(C)Oc1ccc(Cc2n[nH]c(=S)n2Cc2ccccc2)cc1Cl 0.66%, Cc1cc(C=O)c(C)n1-c1ccc(NC2CCCCC2)c([N+](=O)[O-])c1 3.39%, Cc1ccc(C(NC(=O)C2CCN(CCOc3ccc(Cl)cc3Cl)CC2)c2ccccn2)cc1 (centres undefined) -3.52%, O=C(O)C1C2C=CC(O2)C1C(=O)Nc1ccccn1 (centres undefined) -3.53%, Cc1ccc(CN2CC(N3CCC(Cc4ccccc4)CC3)CS2(=O)=O)cc1 (centres undefined) -4.23%, Cc1cc(C(=O)NNS(=O)(=O)c2ccccc2C(F)(F)F)nn1C(C)(C)C -0.74%, O=C(c1ccc(Br)o1)N1CCN(CCOc2ccccc2)CC1 -0.54%, O=[N+]([O-])c1ccc2oc(-c3cccc(O)c3)nc2c1 -2.7%, CCOC(=O)N1CCN(C(=O)CN(C2CCCCC2)S(C)(=O)=O)CC1 7.43%, O=c1[nH]nc(Cc2ccccn2)c2ccccc12 2.3%, Cc1ccc(CN2CCN(/N=C/c3cccnc3)CC2)c(C)c1 -3.83%, N#Cc1c(NC(=O)C2CCCO2)sc2c1CCCCC2 (centres undefined) 0.23%, O=C(Cc1ccccc1Cl)N1CCOCC1 -3.57%, COC(=O)c1ccc2nc(-c3ccccc3)c(Cc3ccc(OC)cc3C)n2c1 -0.62%, C[C@@H]1CN([C@@H](C)CO)C(=O)c2cc(Br)cnc2O[C@H]1CN(C)Cc1ccc(-c2ccccc2)cc1 -1.74%, CC(C)CC1C(=O)N(Cc2cn(Cc3ccco3)nn2)CCS(=O)(=O)N1Cc1ccc(-c2ccc(Cl)c(Cl)c2)cc1 (centres undefined) -3.53%, COC(=O)COc1ccc(C2NC(=O)NC(C)=C2C(=O)NCc2ccccc2)cc1OC (centres undefined) -4.71%, Cc1onc(-c2ccccc2)c1-c1nnc(COC(=O)c2ccc(N(C)C)cc2)o1 -6.2%, O=S(=O)(Cc1cc(Cl)nc(-c2cccnc2)n1)c1ccccc1 -2.49%, Cc1ccc(CN2CCN(/N=C/c3ccco3)CC2)c(C)c1 -2.05%, O=C(CCCCCn1c(=S)[nH]c2ccsc2c1=O)NC1CCCCC1 2.92%, CC(C)COP(=O)(c1ccc(N(C)C)cc1)C(Nc1ccccc1)c1cccnc1 (centres undefined) -1.14%, C/C(=N\OCC(=O)Nc1ccc(Br)cc1)c1cccs1 -2.57%, COC(=O)c1ccccc1NC(=O)C1CCN(S(=O)(=O)c2cc(OC)ccc2OC)CC1 -1.33%, CC(C)(C)NC(=O)C(=O)NCc1ccncc1 -5.23%, CCOC(=O)Cc1cc(=O)[nH]c(=O)[nH]1 -0.86%, CCCCn1nc(C(=O)Nc2cccc(C(=O)NC3CC3)c2)c2ccccc2c1=O 2.3%, COc1ccc2c(c1)C(C)=CC(C)(C)N2C(=O)CNCc1ccc2c(c1)OCO2 -18.1%, Fc1cccc(Cl)c1COc1ccc(-c2nnco2)cc1 0.11%, Nc1c(C(=O)O)cnn1-c1ccccc1 2.02%, CC1(C)CC(=O)C=C(c2ccccc2CO)C1=O 3.89%, O=C1C2N=NN(CC(=O)N3N=C(c4cccc5ccccc45)CC3c3ccccc3)C2C(=O)N1c1ccccc1 (centres undefined) 2.13%, COc1cc(NC(=O)COC(=O)c2cc(S(=O)(=O)N3CCOCC3)ccc2F)cc(OC)c1 2.06%, CN1OC[C@@H]2CN[C@H](c3ccc(-c4ccccc4)cc3)C[C@@H]21 -5.82%, COCCN(CCOC)S(=O)(=O)NC[C@H]1O[C@@H](n2cnc3c(N)ncnc32)[C@H](O)[C@@H]1O 4.4%, O=C(CCC(=O)N1CCN(S(=O)(=O)c2ccc(Cl)cc2)CC1)NCc1cccc(C(F)(F)F)c1 -0.98%, Cc1noc(C)c1COc1ccccc1C(=O)N(C)CC(=O)Nc1cccc(F)c1 -2.16%
